# Experimental data reported in PubChem BioAssay (NCI).
# Compounds without any hit were thinned out: in the full panel of roughly 83,000, 20% have a hit.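 Cells were grown in 96-well plates and exposed to the test compound at a single concentration for 48 hours; results are reported as percent growth, with values below 10 considered active.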 Calls of active or inactive are those of the source.
# Tested on: SK-MEL-5 melanoma
# Assay: NCI-60 one-dose screen, 48 h (100 = growth as untreated, 0 = no growth, -100 = all killed)
# Details: 10 µM unless noted
row,Compound,growth
1,CC(=O)OC[C@]12CC[C@@H](c3cn(Cc4ccc(Cn5cc([C@@H]6CC[C@]7(COC(C)=O)CC[C@]8(C)[C@H](CC[C@@H]9[C@@]%10(C)CC[C@H](OC(C)=O)C(C)(C)[C@@H]%10CC[C@]98C)[C@@H]67)nn5)cc4)nn3)[C@@H]1[C@H]1CC[C@@H]3[C@@]4(C)CC[C@H](OC(C)=O)C(C)(C)[C@@H]4CC[C@@]3(C)[C@]1(C)CC2,105% (inactive)
2,Cc1c(Br)cccc1NC(=O)c1sc2nc3c(cc2c1N)CN(Cc1ccccc1)CC3,19.4% (inactive)
3,COc1cccc(C(=O)OCCn2nc3c4c(cccc42)C(=O)c2ccccc2-3)c1O,36.4% (inactive)

# Tested on: UACC-62 melanoma
# Assay: as above
# Details: 10 µM unless noted
row,Compound,growth
1,CCc1ccc(OCc2ccccc2C(=O)Nc2ccc3nc(C)cc(N)c3c2)cc1,-92.6% (active)
2,Nc1cccc(C(=O)Nc2ccc3c(O)c(N=Nc4ccc(N=Nc5ccc(S(=O)(=O)O)cc5)cc4)c(S(=O)(=O)O)cc3c2)c1,97.4% (inactive)
3,COc1cc(NCC(=O)Nc2cc(Nc3cccc(C(F)(F)F)c3)ncn2)c(Cl)c(OC)c1Cl,75.5% (inactive)
4,CC1CCCN(CCCCCOc2ccc3oc4ccccc4c(=O)c3c2)C1 (configuration not stated),-26.5% (active)
5,CCCn1c(N)c(C(N)=O)sc1=S,97.9% (inactive)
6,CCOC(=O)c1sc(/N=C2\NC(=O)/C(=C/c3ccc(N4CCN(C)CC4)cc3)S2)nc1C,113% (inactive)
7,CN(C)C1=NCCN1,102% (inactive)
8,CCOC(=O)c1ccc(Nc2ncnc3ccc(NC(=O)c4ccccc4)cc23)cc1,88.9% (inactive)
9,N#CC1C(c2ccc(Cl)cc2)=Nc2c(c(-c3ccccc3)nn2-c2ccccc2)C12C(=O)Nc1ccc(Cl)cc12 (configuration not stated),48.2% (inactive)
10,C#C[C@@]1(O)[C@@H](CO)O[C@@H](n2ccc3c(N)ncnc32)[C@@H]1O,-16.5% (active)
11,CN(C)CCCn1c2c(c3cc(-c4cccc(S(N)(=O)=O)c4)ccc3c1=O)C(=O)c1ccccc1-2,77.3% (inactive)
12,C=C1C(=O)O[C@H]2[C@H]1CC/C(COC(=O)/C=C/c1cccnc1)=C\CC[C@@]1(C)O[C@@H]21,41.1% (inactive)
13,C#C[C@@]1(O)[C@@H](CO)O[C@@H](n2cc(Cl)c3c(N)ncnc32)[C@@H]1O,-54.2% (active)
14,CCOc1ccc(C2N(c3cc(OC)c(OC)c(OC)c3)C(=O)C2(F)F)cc1 (configuration not stated),51.6% (inactive)
15,O=C1C(Cl)=C(NCCCN(CCCNC2=C(Cl)C(=O)c3ccccc3C2=O)C2=C(Cl)C(=O)c3ccccc3C2=O)C(=O)c2ccccc21,17.9% (inactive)
16,COc1ccc(-c2nc(C#N)c(NCC(c3ccc(Cl)cc3)N3CCCCC3)o2)cc1 (configuration not stated),90.4% (inactive)
17,Cc1nc2sc(C(=O)Nc3ccccc3)c(N)c2cc1C(C)O (configuration not stated),29.5% (inactive)
18,O=C1CCC23OC(c4ccccc4N12)C(O)C(O)C3O (configuration not stated),98.5% (inactive)
19,C=C1C(=O)O[C@H]2[C@H]1CC/C(COC(=O)CCCCC(=O)OC/C1=C/CC[C@@]3(C)O[C@H]3[C@H]3OC(=O)C(=C)[C@@H]3CC1)=C\CC[C@@]1(C)O[C@@H]21,48.3% (inactive)
20,CC[C@]12C=CCN3CC[C@@]4(c5cc(NC(=O)CCC(=O)O[C@H]6CC[C@H]7[C@@H]8CC[C@H]9CC(=O)CC[C@]9(C)[C@H]8CC[C@]67C)c(OC)cc5N(C)[C@H]4[C@@](O)(C(=O)OC)[C@@H]1OC(C)=O)[C@@H]32,81.2% (inactive)
21,N#CC(C#N)=C1NC(c2ccccc2)=C(c2ccccc2)C(c2ccccc2Cl)=C1C#N,102% (inactive)
22,CCCCCCCCCCCCCC1=NCC[N+]1(CCO)Cc1ccccc1 (configuration not stated),-87.4% (active)
23,Cc1cc(C)n(-c2nc(-c3cccs3)c(C#N)c(=O)[nH]2)n1,94.8% (inactive)
24,COc1ccc(C2C(c3ccccc3)C(=O)N2c2cc(OC)c(OC)c(OC)c2)cc1I (configuration not stated),28.1% (inactive)
25,CC(C)(C)c1ccc2oc(=O)n(SC(Cl)(Cl)Cl)c2c1,109% (inactive)
26,CCOC(=O)c1c(C)nc2c(c1N)/C(=C/c1ccccn1)C(=O)N2Cc1ccccc1,4.68% (active)
27,O=C(Nc1cccc(-c2cccc(F)c2)c1)C1CCN(Cc2cccc3cccnc23)CC1,-44.8% (active)
28,COc1ccc(C(C)c2cc(OC)c(OC)c(OC)c2)cc1 (configuration not stated),28.1% (inactive)
29,Cc1ccc(SC2c3ccc(C)cc3Oc3nc(N)c(C#N)c(N)c32)cc1 (configuration not stated),103% (inactive)
